According to PubChem BioAssay:
Activity calls are given as the source filed them.

Key:
[1] = tested on: Plasmodium falciparum Sir2 (PF13_0152, Sir2A); assay: pfSir2 binders on small-molecule microarrays, primary screen, biochemical, small-molecule microarray, 635 nm fluorescence (AID 1098); details: small-molecule microarray binding, fluorescence 635 nm; higher = more signal;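 also: score merges spot fluorescence intensity with its signal-to-noise ratio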
[2] = small-molecule microarray binders of probe aDKK1, primary screen, biochemical, biotinylated probe, 635/667 nm fluorescence (AID 1099); details: higher = more signal;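 also: score merges 667nm spot fluorescence with signal to noise across triplicate slides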
[3] = small-molecule microarray binders of probe aCHRDL2, primary screen, biochemical, biotinylated probe, 635/667 nm fluorescence (AID 1100); details: higher = more signal
[4] = splicing luciferase reporter signal modulators, primary screen, spliceosome inhibition project, cell-based, HEK293, splice +/- reporter (AID 1101); details: luminescence, 24 h, higher = more signal, called active from +8 up or from −8 down;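 also: HEK293 cells carrying a splicing-competent luciferase reporter gene; test concentration not given here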
[5] = target: Fibroblast growth factor 10 (Homo sapiens) (UniProt O15520); assay: FGF10 binders on small-molecule microarrays, primary screen, biochemical, small-molecule microarray, 635 nm fluorescence (AID 1102); details: FGF10 binding, fluorescence 635 nm, higher = more signal
[6] = tested on: glycogen synthase kinase-3 (GSK3A per assay name; protocol says GSK3B); assay: GSK3 binders on small-molecule microarrays, primary screen, biochemical, small-molecule microarray, 635 nm fluorescence, GSK3A (AID 1103); details: small-molecule microarray binding, fluorescence 635 nm; higher = more signal; also: the record names both GSK3A and GSK3B
[7] = target: Epidermal growth factor receptor (Homo sapiens) (UniProt P00533); assay: EGFR binders on small-molecule microarrays, primary screen, biochemical, small-molecule microarray, 635 nm fluorescence (AID 1104); details: EGFR binding, higher = more signal;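 also: score merges 667 nm emission intensity with spot signal to noise over triplicate slides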
[8] = target: Follistatin-related protein 3 (Homo sapiens) (UniProt O95633); assay: FSTL3 binders on small-molecule microarrays, primary screen, biochemical, small-molecule microarray, 635 nm fluorescence (AID 1105); details: FSTL3 binding, higher = more signal;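 also: score merges emission near 667 nm and signal to noise per printed spot across three slides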
[9] = target: Dickkopf-related protein 1 (Homo sapiens) (UniProt O94907); assay: DKK1 binders on small-molecule microarrays, primary screen, biochemical, small-molecule microarray, 635 nm fluorescence scan (AID 1106); details: DKK1 binding, higher = more signal;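 also: score merges emission near 667 nm with signal to noise over three replicate slides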
[10] = tested on: Inhibin beta A chain (activin A); assay: INHBA (activin A) binders on microarrays, primary screen, biochemical, small-molecule microarray, 635 nm fluorescence scan (AID 1107); details: small-molecule microarray binding, higher = more signal;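 also: mouse activin A protein probed at 4.33 µg/mL on printed slides; score merges bound-protein fluorescence near 667 nm with spot signal-to-noise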
[11] = tested on: Human papillomavirus type 1a protein E7 (residues 44-93); assay: HPV1a E7 fragment binders on microarrays, primary screen, biochemical, small-molecule microarray, residues 44-93, 635 nm fluorescence (AID 1108); details: small-molecule microarray binding, fluorescence 635 nm; higher = more signal;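 also: E7 fragment applied at 1 µg/mL in TBST for 1 h at 4 C; score combines spot fluorescence with its signal to noise ratio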
[12] = modulators of HCV replicon luciferase signal, primary screen, HCV replication inhibitor project, Huh7 cells, luciferase reporter (AID 1109); details: 48 h, higher = more signal;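 also: huh7 hepatoma cells harbouring a luciferase neomycin HCV replicon reporter; luciferase luminescence as measure of HCV replicon replication; test concentration not given here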
[13] = target: Left-right determination factor 2 (Homo sapiens) (UniProt O00292); assay: LEFTY2 binders on small-molecule microarrays, primary screen, biochemical, small-molecule microarray, 635 nm fluorescence scan (AID 1110); details: LEFTY2 binding, higher = more signal
[14] = target: Calmodulin-1 (Homo sapiens) (UniProt P0DP23); assay: CALM1 binders on microarrays, EGTA buffer, profiling panel, biochemical, small-molecule microarray, Cy5-labelled CALM1 (AID 1111); details: Cy5-CALM1 binding fluorescence, higher = more signal;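 also: labelled calmodulin applied in Tris saline Tween buffer holding calcium plus EGTA and DTT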
[15] = target: Calmodulin-1 (Homo sapiens) (UniProt P0DP23); assay: calcium-bound CALM1 binders on microarrays, profiling panel, artefact control for SMM control-protein annotation, biochemical, small-molecule microarray, Cy5-labelled CALM1, plus calcium (AID 1112); details: Cy5-CALM1 binding fluorescence, higher = more signal;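 also: score merges spot fluorescence with signal to noise from triplicate slides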
[16] = small-molecule microarray binders of probe aWnt5a, primary screen, biochemical, biotinylated probe, 635/667 nm fluorescence (AID 1113); details: higher = more signal;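 also: score merges 667 nm fluorescence intensity with signal-to-noise per printed feature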
[17] = small-molecule microarray binders of probe aShh, primary screen, biochemical, biotinylated probe, 635/667 nm fluorescence (AID 1114); details: higher = more signal;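 also: probe is biotin-labelled aShh protein from a stem cell growth factor screen; measures binding of labelled protein to compounds printed on the slide; score merges feature fluorescence at 667 nm with signal-to-noise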
[18] = small-molecule microarray binders of probe aNog, primary screen, biochemical, biotinylated probe, 635/667 nm fluorescence (AID 1115); details: higher = more signal;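 also: probe is biotinylated aNog protein used at 0.15 µg/mL for 1 h at 4 C; z-score combines 667 nm fluorescence of each spot with its signal to noise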
[19] = target: Torsin-1A-interacting protein 1 (Homo sapiens) (UniProt Q5JTV8); assay: LAP1 binders from COS7 cell lysate, primary screen, small-molecule microarray, 635/667 nm fluorescence (AID 1116); details: COS7-hLAP1 lysate binding, 635 nm fluorescence, higher = more signal
[20] = target: Alpha-bungarotoxin (Bungarus multicinctus) (UniProt P60615); assay: alpha-bungarotoxin binders on microarray, profiling panel, artefact control for SMM control protein annotation, biochemical, small-molecule microarray, Alexa647 label, 635/667 nm fluorescence (AID 1117); details: alpha-BTX-A647 binding fluorescence, higher = more signal
Sequence of Alpha-bungarotoxin (Bungarus multicinctus) (P60615 whole entry, looked up): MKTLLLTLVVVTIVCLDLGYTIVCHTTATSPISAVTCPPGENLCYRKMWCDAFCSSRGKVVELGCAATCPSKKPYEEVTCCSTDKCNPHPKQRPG

Sequence of Follistatin-related protein 3 (Homo sapiens) (O95633 whole entry, looked up): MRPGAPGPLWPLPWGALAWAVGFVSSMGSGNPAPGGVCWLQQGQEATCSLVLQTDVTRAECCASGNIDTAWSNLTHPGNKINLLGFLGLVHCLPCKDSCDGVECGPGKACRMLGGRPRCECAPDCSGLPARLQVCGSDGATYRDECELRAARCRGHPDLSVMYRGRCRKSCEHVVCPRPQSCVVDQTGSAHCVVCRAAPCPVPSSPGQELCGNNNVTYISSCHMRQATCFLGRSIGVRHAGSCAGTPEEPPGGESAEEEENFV
Sequence of Epidermal growth factor receptor (Homo sapiens) (P00533 whole entry, looked up): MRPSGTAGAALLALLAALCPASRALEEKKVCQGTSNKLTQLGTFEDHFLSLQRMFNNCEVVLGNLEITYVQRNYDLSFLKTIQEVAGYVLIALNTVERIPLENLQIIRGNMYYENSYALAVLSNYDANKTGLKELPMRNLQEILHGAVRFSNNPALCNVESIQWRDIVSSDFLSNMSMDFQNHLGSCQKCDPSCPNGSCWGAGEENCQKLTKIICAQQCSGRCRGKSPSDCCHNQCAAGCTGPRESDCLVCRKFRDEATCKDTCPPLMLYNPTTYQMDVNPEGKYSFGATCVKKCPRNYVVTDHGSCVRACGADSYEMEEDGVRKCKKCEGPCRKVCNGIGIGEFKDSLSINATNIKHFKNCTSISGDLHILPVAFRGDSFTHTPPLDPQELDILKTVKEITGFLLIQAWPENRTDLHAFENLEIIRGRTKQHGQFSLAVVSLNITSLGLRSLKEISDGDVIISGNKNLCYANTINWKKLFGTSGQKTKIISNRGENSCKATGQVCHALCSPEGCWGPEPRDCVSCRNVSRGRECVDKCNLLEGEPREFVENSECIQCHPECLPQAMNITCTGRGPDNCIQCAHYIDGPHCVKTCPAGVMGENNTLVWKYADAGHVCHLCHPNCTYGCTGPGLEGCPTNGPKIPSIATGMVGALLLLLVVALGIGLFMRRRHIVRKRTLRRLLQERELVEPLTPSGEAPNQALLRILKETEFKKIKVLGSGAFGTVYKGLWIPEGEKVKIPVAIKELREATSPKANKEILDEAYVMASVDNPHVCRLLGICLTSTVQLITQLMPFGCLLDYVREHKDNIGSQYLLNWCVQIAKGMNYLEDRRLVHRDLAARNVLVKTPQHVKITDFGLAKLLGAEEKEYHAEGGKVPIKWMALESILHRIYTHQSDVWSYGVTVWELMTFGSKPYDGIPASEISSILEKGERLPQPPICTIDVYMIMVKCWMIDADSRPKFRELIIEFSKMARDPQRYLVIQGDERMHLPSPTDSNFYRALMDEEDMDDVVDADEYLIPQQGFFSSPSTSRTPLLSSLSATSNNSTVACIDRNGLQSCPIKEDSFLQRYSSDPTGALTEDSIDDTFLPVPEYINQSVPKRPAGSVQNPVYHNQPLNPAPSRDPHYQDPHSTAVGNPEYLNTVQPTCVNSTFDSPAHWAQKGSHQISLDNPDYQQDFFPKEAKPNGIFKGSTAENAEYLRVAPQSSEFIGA
Sequence of Left-right determination factor 2 (Homo sapiens) (O00292 whole entry, looked up): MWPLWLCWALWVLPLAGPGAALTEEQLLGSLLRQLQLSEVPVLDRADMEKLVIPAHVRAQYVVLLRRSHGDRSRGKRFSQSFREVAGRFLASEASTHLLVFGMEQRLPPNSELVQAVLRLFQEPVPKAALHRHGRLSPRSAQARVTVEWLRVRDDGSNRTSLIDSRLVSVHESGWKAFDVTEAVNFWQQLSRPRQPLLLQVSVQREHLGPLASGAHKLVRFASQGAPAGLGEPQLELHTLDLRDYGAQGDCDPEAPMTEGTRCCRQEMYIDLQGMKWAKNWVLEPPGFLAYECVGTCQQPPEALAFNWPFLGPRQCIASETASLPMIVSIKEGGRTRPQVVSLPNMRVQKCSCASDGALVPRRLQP
Sequence of Torsin-1A-interacting protein 1 (Homo sapiens) (Q5JTV8 whole entry, looked up): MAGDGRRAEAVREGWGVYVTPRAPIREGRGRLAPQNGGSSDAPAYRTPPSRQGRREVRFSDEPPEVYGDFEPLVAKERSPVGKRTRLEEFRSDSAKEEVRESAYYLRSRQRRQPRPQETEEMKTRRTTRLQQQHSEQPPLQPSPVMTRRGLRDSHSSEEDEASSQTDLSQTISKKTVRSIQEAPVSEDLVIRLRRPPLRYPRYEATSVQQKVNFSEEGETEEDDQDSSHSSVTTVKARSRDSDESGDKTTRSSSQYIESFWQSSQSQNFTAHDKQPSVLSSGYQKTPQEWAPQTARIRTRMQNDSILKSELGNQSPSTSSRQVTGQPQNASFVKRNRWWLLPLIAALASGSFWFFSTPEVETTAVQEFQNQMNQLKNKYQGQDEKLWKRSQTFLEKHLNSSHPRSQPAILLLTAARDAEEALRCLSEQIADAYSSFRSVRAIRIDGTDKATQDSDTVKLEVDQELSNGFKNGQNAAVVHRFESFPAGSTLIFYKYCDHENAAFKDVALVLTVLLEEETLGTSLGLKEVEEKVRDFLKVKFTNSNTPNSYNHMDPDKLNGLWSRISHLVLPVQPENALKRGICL
Sequence of Fibroblast growth factor 10 (Homo sapiens) (O15520 whole entry, looked up): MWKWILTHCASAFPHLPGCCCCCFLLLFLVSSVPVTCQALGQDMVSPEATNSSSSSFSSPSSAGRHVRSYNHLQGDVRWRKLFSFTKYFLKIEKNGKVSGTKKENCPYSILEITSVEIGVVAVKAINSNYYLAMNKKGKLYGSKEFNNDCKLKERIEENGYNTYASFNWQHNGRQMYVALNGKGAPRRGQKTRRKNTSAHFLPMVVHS
Sequence of Dickkopf-related protein 1 (Homo sapiens) (O94907 whole entry, looked up): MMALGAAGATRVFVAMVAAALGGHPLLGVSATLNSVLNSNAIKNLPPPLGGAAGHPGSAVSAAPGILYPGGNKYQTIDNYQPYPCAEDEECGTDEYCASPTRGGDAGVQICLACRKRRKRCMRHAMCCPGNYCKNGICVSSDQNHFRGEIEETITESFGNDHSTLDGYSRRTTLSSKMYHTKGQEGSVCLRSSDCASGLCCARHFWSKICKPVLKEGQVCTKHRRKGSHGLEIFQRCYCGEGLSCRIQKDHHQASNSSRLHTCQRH

Compound | composite z-score [1] | composite z-score [2] | composite z-score [3] | z-score [4] | composite z-score [5] | composite z-score [6] | composite z-score [7] | composite z-score [8] | composite z-score [9] | composite z-score [10] | composite z-score [11] | z-score [12] | composite z-score [13] | composite z-score [14] | composite z-score [15] | composite z-score [16] | composite z-score [17] | composite z-score [18] | composite z-score [19] | composite z-score [20]
CN(C)CCCC[C@@H]1NC(=O)[C@@H]2C[C@H](C(=O)NCCCCCNC(=O)CS)[C@H](c3cccc(OCCO)c3)N2C1=O | 1.72 | -0.08 | -0.305 | -3.22 (inactive) | 0.551 | 0.684 | 0.35 | 0.356 | 1.08 | 0.995 | -0.0825 | 1.94 | 1 | 0.497 | 0.843 | -0.034 | 0.213 | -0.255 | -0.304 | 0.4
COC(=O)[C@@]1(CCC(=O)OC(C)(C)C)COC(c2ccc(OCCCO)cc2)=N1 | -1.07 | 0.623 | 1.18 | -0.493 (inactive) | -1.2 | -1.19 | -1.82 | -2.47 | -2.17 | -0.0726 | -1.42 | 0.136 | -1.57 | -0.683 | 0.674 | -0.197 | -0.0626 | 0.424 | -0.123 | -0.741
C=C(COC)C(=O)CC[C@@H](OC(=O)c1ccccc1-c1ccccc1C(=O)O)c1cccc(OCCO)c1 | 0.147 | -0.0386 | 0.0203 | 0.306 (inactive) | 0.552 | -0.116 | -0.837 | -0.0053 | -0.0221 | 1.19 | -1.75 | -0.54 | 0.0941 | -1.17 | -1.09 | -0.096 | -0.153 | 0.176 | 0.671 | 1.02
C=CCC(OC(C)=O)[C@@H]1[C@@H](N(Cc2cccc3ccccc23)C(=O)Cc2ccc(OC)cc2)c2cc(OCCCO)ccc2N1C(=O)Cc1ccc(OC)cc1 (stereo not given in full) | -0.247 | 0.199 | 0.373 | -0.768 (inactive) | -0.0161 | -0.45 | 0.015 | -0.134 | 0.0484 | 1.21 | -0.05 | 0.217 | 0.119 | -0.294 | 0.14 | -0.014 | -0.153 | 0.277 | -0.0539 | 0.476
C=C(COC)/C(=C/C[C@H](OC(C)=O)c1cccc(OCCO)c1)c1cc(C(=O)OC)ccc1OC | 0.84 | 0.0919 | -0.143 | -4.8 (inactive) | 1.21 | 0.656 | 0.0086 | 1.33 | 1.47 | 0.981 | -0.109 | -4.08 | 0.38 | -0.547 | -0.377 | -0.0556 | -0.0146 | -0.201 | 0.188 | -0.284
COc1ccc([Si](C)(C)[C@H]2[C@H](CCO)O[C@@]3(C(=O)N(Cc4ccc(N5C(=O)c6cccc7cccc5c67)cc4)c4ccccc43)[C@@H]2C)cc1 | 0.706 | 0.147 | 0.742 | -2.46 (inactive) | -0.0426 | -0.603 | -0.482 | -0.959 | -0.397 | 0.48 | 0.0848 | -4.78 | -0.385 | 1.57 | 1.28 | -0.129 | -0.138 | 0.467 | 0.18 | 1.05
COCCOC(=O)N1C(=O)[C@@]2(c3cc(C#CC4(O)CCCCCC4)ccc31)[C@H](c1ccc(O)cc1)N1[C@H](c3ccccc3)[C@H](c3ccccc3)OC(=O)[C@H]1[C@@H]2C(N)=O | 0.98 | 0.106 | 0.375 | -0.652 (inactive) | 0.744 | 0.0417 | 0.0818 | 0.585 | 0.577 | 0.311 | 1.06 | -0.0511 | -0.0539 | 2.23 | 0.0903 | 0.0719 | -0.223 | 0.725 | 0.852 | 1.97
CC(C)C(=C=CC[C@H](O)c1ccc(OCCO)cc1)C[C@H](O)COCc1ccccc1 | 1.12 | -0.0067 | -0.226 | -0.642 (inactive) | 0.498 | 0.653 | -0.445 | 0.421 | 0.141 | 1.42 | 0.162 | -1.87 | -0.022 | 0.59 | -0.627 | -0.0403 | 0.0469 | 0.217 | 0.833 | 1.07
CC(=O)NCCCC[C@@H]1NC(=O)[C@@H]2C[C@H](C(=O)O)[C@H](c3cccc(OCCO)c3)N2C1=O | 1.25 | -0.018 | -0.37 | -0.877 (inactive) | 1.13 | 1.21 | 0.782 | 0.787 | 1.21 | -0.456 | 0.952 | 0.436 | 1.46 | -0.188 | -0.789 | -0.0403 | -0.0626 | -0.37 | 0.947 | 1.03
CCCCC(=C=CC[C@H](O)c1cccc(OCCO)c1)CCO | 0.674 | -0.0104 | 0.287 | -0.261 (inactive) | 0.0392 | -0.558 | -0.932 | -0.764 | -0.263 | 1.07 | -0.397 | -1.21 | -0.497 | -0.357 | -0.0182 | -0.0462 | 0.0639 | 0.0511 | 0.338 | 0.629
CCOC(=O)C[C@H]1[C@H](OC(=O)c2ccc(-c3ccccc3)cc2)[C@@H](NC(=O)C2CCCCC2)c2cc(OCCCO)ccc2N1C(=O)c1ccc2ccccc2n1 | 0.13 | 0.414 | 0.111 | -1.65 (inactive) | 0.651 | 0.708 | 0.0502 | 0.392 | 1.12 | -0.167 | 1.19 | -0.241 | 0.197 | 1.24 | 0.854 | 0.0102 | -0.0133 | 0.037 | 0.729 | 0.608
